Experimental findings from ChEMBL document CHEMBL1157539, “Thousands of chemical starting points for antimalarial lead identification” (Nature, 2010) are described below.

Usually Inhibition stands for the relative decrease from the control value, in per cent. A higher Inhibition goes with strong suppression.

The first assay has as its system Plasmodium falciparum. The experiment in a line: GSK_TCMDC: Inhibition of Plasmodium falciparum 3D7 in whole red blood cells, using parasite LDH activity as an index of growth. Test compounds present at 2uM. Format: functional.
`O=C(NC1CCN(CCCc2ccccc2)CC1)c1ccc(-c2cccc(C(F)(F)F)c2)s1.O=C(O)C(F)(F)F` had an Inhibition of 95%. The compound `COc1ccc(CN2CCC(N3CCc4cc(NC(=O)c5cc(C)on5)ccc43)C2)cc1Cl` (stereo not drawn) showed an Inhibition of 94%. Still for that read-out and setting: then `COc1cc(NC(=O)/C=C/c2ccccc2OC(F)(F)F)cc(OCCN2CCN(CCN3CCOCC3)CC2)c1.O=C(O)C(=O)O`, with 98%; and `CC(C)c1cc(Oc2c(I)cc(CCNCc3ccccc3)cc2I)ccc1O.Cl`, with 95%. On the same count and under the same terms, then `O=C(O)C(F)(F)F.c1cc(CNCCc2ccncc2)cc(-c2ccc(-c3nc4ccccc4[nH]3)cc2)c1`, with 99%; and `COc1cc(Cc2cnc(N)nc2N)cc(OCc2cccc(C(=O)O)c2)c1OC.Cl`, with 92%. Same read-out and setting: then `CCOC(=O)N1CCC(NC(=O)c2ccc(C(C)(C)C)cc2OC)CC1`, with 88%; and `CCc1cc(Cc2cnc(N)nc2N)cc(CC)c1OC`, with 90%. In turn, `CN(C)CCCOc1ccc(CNCc2cccc(Oc3ccc(Cl)cc3)c2)cc1.O=C(O)C(F)(F)F` had an Inhibition of 100%. On the same count and under the same terms, then `O=C(NCCCCN1CCC(c2ccc3c(c2OCc2ccncc2)CCCC3)CC1)c1ccc(NC(=O)c2ccc(Cl)cc2)cc1`, with 100%. The same measure, in the same setting: then `COc1ccc2nc3cc(Cl)ccc3c(NCCN3CCN(C)CC3)c2c1.Cl`, with 100%; and `CCOC(=O)C1=C(C)N=c2sc(=Cc3cc(Cl)ccc3O)c(=O)n2C1c1cc(OC)c(OC)cc1Br` (stereo not drawn), with 97%; and `CCOc1ccc(C(C)NC(=O)c2ccc(OC)c(Br)c2)cc1OCC` (stereo not drawn), with 100%. On the same count and under the same terms, then `CC(C)(CNC(=O)[C@@H]1CCCCN1)c1nc(-c2ccc(Cl)c(O)c2)c(-c2ccncc2)[nH]1.Cl`, with 97%. Consider `Cc1cccc2nc(-c3ccc(-c4ccc(CNCCCN5CCCC5=O)cc4)s3)[nH]c12.O=C(O)C(F)(F)F`, for which the Inhibition came out at 100%. Consider `Cc1ccc(Oc2ncccc2C(=O)Nc2cccc3cccnc23)c(C)c1`, for which the Inhibition is on record as 99%.

In turn, `O=C(Nc1cccc(CN2CCCN(CCc3ccccc3)CC2)c1)c1cc2ccccc2s1.O=C(O)C(F)(F)F` registered an Inhibition of 93%. Regarding `O=C(Nc1ccc(-c2cncc(NCCCN3CCCC3)c2)cc1)c1ccccc1`, the Inhibition came out at 94%. On the same count and under the same terms, then `Cc1ccc(NS(=O)(=O)c2ccc(-c3ccccc3)cc2)c(Cn2cnc(N3CCCNCC3)cc2=O)c1.O=C(O)C(F)(F)F`, with 87%; and `COc1ccc(O)c(Cc2cnc3nc(N)[nH]c(=O)c3c2C)c1.CS(=O)(=O)O`, with 96%. The same measure, in the same setting: then `Cc1ccc(O)c(CN2CCCC(COC(c3ccc(F)cc3)c3ccc(F)cc3)C2)c1` (stereo not drawn), with 98%; and `O=C(Cc1ccc(-c2ccccc2)cc1)N[C@H]1CCN(Cc2ccc(OCCCN3CCCCC3)cc2)C1`, with 99%. Same read-out and setting: then `Cc1cc(N2CCCC2=O)ccc1-c1ccc(C(=O)N2CCC(Oc3cccc(Cl)c3)CC2)cc1`, with 99%; and `c1ccc(OCCCCN2CCCCC2)cc1`, with 95%; and `CN1C(C)(C)CC(NC(=O)c2ccc(-c3cc4cc(Cl)c(Cl)cc4[nH]3)o2)CC1(C)C`, with 100%. In the case of `COc1ccc(-c2csc(N(CCCN(C)C)C(=O)c3cc4c(C)nn(-c5ccccc5)c4s3)n2)cc1.Cl`, the Inhibition is recorded as 100%. On the same count and under the same terms, then `O=C(O)C(F)(F)F.O=[N+]([O-])c1cccc(CNC2CCN(Cc3ccc4ccccc4c3)CC2)c1`, with 100%. Still for that read-out and setting: then `CN1CCCN(Cc2cccc(-c3ccc(NC(=O)c4cccc(C#N)c4)cc3)c2)CC1.O=C(O)C(F)(F)F`, with 100%.

In another assay the test system is Plasmodium falciparum. Briefly: GSK_TCMDC: Inhibition of Plasmodium falciparum Dd2 in whole red blood cells, using parasite LDH activity as an index of growth. Test compounds present at 2uM. Format: functional.
`CC(C)CN(c1nc(C(=O)NNC(=O)[C@H](CC2CC2)NC(=O)c2cc3cc(OCCN4CCCCC4)ccc3o2)cs1)C1CC1` displayed an Inhibition of 98%. For the compound `COc1ccc(-c2nc(NC(=O)CSc3ccc([N+](=O)[O-])cc3)sc2C)cc1`, the Inhibition turned out to be 100%.

`C=Cc1sc(CNCCCNc2cc(=O)c3ccccc3[nH]2)c(C)c1Br` gave an Inhibition of 35%. The same measure, in the same setting: then `CN1CCN(CCCN(Cc2ccc(-c3ccc(CNCc4ccc5c(c4)OCO5)cc3)cc2)C(=O)Nc2ccccc2)CC1.O=C(O)C(F)(F)F`, with 77%; and `CNC(=O)c1cnc(Nc2ccc(N3CCN(C)CC3)cc2)nc1Nc1cccc(OC)c1.O=C(O)C(F)(F)F`, with 100%; and `C=CCn1c(SCC(=O)Nc2cc(Cl)ccc2Cl)nc2sc(C)cc2c1=O`, with 96%.

On to `Cc1[nH]c(C)c(-c2ccc(OCc3ccc(OC(F)(F)F)cc3)nc2)c(=O)c1Br`, for which the Inhibition was 97%.

`CCN(CC)CCN(Cc1ccc(-c2ccc(C(F)(F)F)cc2)cc1)C(=O)Cn1c(CCc2ccc(F)c(C#N)c2)nc(=O)c2ccccc21.O=C(O)C(O)C(O)C(=O)O` came in with an Inhibition of 55%.

In turn, `CC(C)C(NC(=O)c1c(F)cccc1F)C(=O)Nc1ccc(Cc2nc3ccccc3s2)cc1` (stereo not drawn) showed an Inhibition of 55%. `Oc1ccc(Cl)cc1-c1cc(C(F)(F)F)nc(-c2ccccc2)n1`: the Inhibition was 92%.

`CCOC(=O)c1[nH]c2ccc(F)cc2c1NC(=O)CN1CCN(c2cccc(C(F)(F)F)c2)CC1`: the Inhibition was found to be 90%. Same read-out and setting: then `CC(C)(CNC(=O)[C@@H]1CCCN(CCOc2ccc(F)c(F)c2)C1)c1nc(-c2ccc(Cl)c(O)c2)c(-c2ccncc2)[nH]1.Cl`, with 77%; and `O=C(NC1CCN(CCCc2ccccc2)CC1)c1ccc(-c2cccc(C(F)(F)F)c2)s1.O=C(O)C(F)(F)F`, with 47%. Same read-out and setting: then `COc1ccc(CN2CCC(N3CCc4cc(NC(=O)c5cc(C)on5)ccc43)C2)cc1Cl` (stereo not drawn), with 91%. As for `COc1cc(NC(=O)/C=C/c2ccccc2OC(F)(F)F)cc(OCCN2CCN(CCN3CCOCC3)CC2)c1.O=C(O)C(=O)O`, the Inhibition is 25%.

The compound `CC(C)c1cc(Oc2c(I)cc(CCNCc3ccccc3)cc2I)ccc1O.Cl` showed an Inhibition of 54%.

`O=C(O)C(F)(F)F.c1cc(CNCCc2ccncc2)cc(-c2ccc(-c3nc4ccccc4[nH]3)cc2)c1` returned an Inhibition of 97%. On the same count and under the same terms, then `COc1cc(Cc2cnc(N)nc2N)cc(OCc2cccc(C(=O)O)c2)c1OC.Cl`, with 0%; and `CCOC(=O)N1CCC(NC(=O)c2ccc(C(C)(C)C)cc2OC)CC1`, with 0%; and `CCc1cc(Cc2cnc(N)nc2N)cc(CC)c1OC`, with 12%. Compound `CN(C)CCCOc1ccc(CNCc2cccc(Oc3ccc(Cl)cc3)c2)cc1.O=C(O)C(F)(F)F` came in with an Inhibition of 30%.

In turn, `O=C(NCCCCN1CCC(c2ccc3c(c2OCc2ccncc2)CCCC3)CC1)c1ccc(NC(=O)c2ccc(Cl)cc2)cc1` displayed an Inhibition of 99%. Same read-out and setting: then `COc1ccc2nc3cc(Cl)ccc3c(NCCN3CCN(C)CC3)c2c1.Cl`, with 99%. Compound `CCOC(=O)C1=C(C)N=c2sc(=Cc3cc(Cl)ccc3O)c(=O)n2C1c1cc(OC)c(OC)cc1Br` (stereo not drawn) registered an Inhibition of 76%.

In turn, `CCOc1ccc(C(C)NC(=O)c2ccc(OC)c(Br)c2)cc1OCC` (stereo not drawn) came in with an Inhibition of 100%. Same read-out and setting: then `CC(C)(CNC(=O)[C@@H]1CCCCN1)c1nc(-c2ccc(Cl)c(O)c2)c(-c2ccncc2)[nH]1.Cl`, with 96%; and `Cc1cccc2nc(-c3ccc(-c4ccc(CNCCCN5CCCC5=O)cc4)s3)[nH]c12.O=C(O)C(F)(F)F`, with 43%. `Cc1ccc(Oc2ncccc2C(=O)Nc2cccc3cccnc23)c(C)c1` yielded an Inhibition of 76%. On the same count and under the same terms, then `O=C(Nc1cccc(CN2CCCN(CCc3ccccc3)CC2)c1)c1cc2ccccc2s1.O=C(O)C(F)(F)F`, with 39%; and `O=C(Nc1ccc(-c2cncc(NCCCN3CCCC3)c2)cc1)c1ccccc1`, with 49%; and `Cc1ccc(NS(=O)(=O)c2ccc(-c3ccccc3)cc2)c(Cn2cnc(N3CCCNCC3)cc2=O)c1.O=C(O)C(F)(F)F`, with 33%. Same read-out and setting: then `COc1ccc(O)c(Cc2cnc3nc(N)[nH]c(=O)c3c2C)c1.CS(=O)(=O)O`, with 6%. Still for that read-out and setting: then `Cc1ccc(O)c(CN2CCCC(COC(c3ccc(F)cc3)c3ccc(F)cc3)C2)c1` (stereo not drawn), with 98%. Compound `O=C(Cc1ccc(-c2ccccc2)cc1)N[C@H]1CCN(Cc2ccc(OCCCN3CCCCC3)cc2)C1` had an Inhibition of 27%. Regarding `Cc1cc(N2CCCC2=O)ccc1-c1ccc(C(=O)N2CCC(Oc3cccc(Cl)c3)CC2)cc1`, the Inhibition was 98%. `c1ccc(OCCCCN2CCCCC2)cc1` had an Inhibition of 1%.

Compound `CN1C(C)(C)CC(NC(=O)c2ccc(-c3cc4cc(Cl)c(Cl)cc4[nH]3)o2)CC1(C)C` returned an Inhibition of 43%.

As for `COc1ccc(-c2csc(N(CCCN(C)C)C(=O)c3cc4c(C)nn(-c5ccccc5)c4s3)n2)cc1.Cl`, the Inhibition is 16%. With `O=C(O)C(F)(F)F.O=[N+]([O-])c1cccc(CNC2CCN(Cc3ccc4ccccc4c3)CC2)c1`, the Inhibition was determined as 22%. Still for that read-out and setting: then `CN1CCCN(Cc2cccc(-c3ccc(NC(=O)c4cccc(C#N)c4)cc3)c2)CC1.O=C(O)C(F)(F)F`, with 96%.
